Measurements reported in PubChem BioAssay.
The source made the active and inactive calls. Unless noted, no stated cut-off is given here; in the data, active means inhibition above about 80%; inactive means the rest.

Assays:
[1] = LFS_MB_P medulloblastoma growth inhibition, cell-based, chromothripsis tumors, cisplatin or BGB combos (AID 1671449); conditions: LFS_MB_P medulloblastoma cells;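 further: cells exposed for 96 hours; 0% = vehicle DMSO and 100% = killing by high DMSO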
[2] = HDN33 neuroblastoma growth inhibition, cell-based, chromothripsis tumors, cisplatin or BGB combos (AID 1671450); conditions: HDN33 neuroblastoma cells, stronger effect = higher value;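 further: cells exposed to compound for four days; 0% = vehicle DMSO and 100% = cell killing by high DMSO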
[3] = ICB984 medulloblastoma cell growth inhibition, synergistic combos for chromothripsis tumors, cisplatin or BGB combos (AID 1671451; call rule not given here;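 further: cells exposed for 96 hours before readout; 0% = vehicle DMSO and 100% = killing by high DMSO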); conditions: ICB984 medulloblastoma cells, drug combinations, stronger effect = higher value
[4] = LFS_MB_1R medulloblastoma cell growth inhibition, synergistic combos for chromothripsis tumors, cisplatin or BGB combos (AID 1671452); conditions: LFS_MB_1R medulloblastoma cells, stronger effect = higher value;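 further: cells exposed for 96 hours before readout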
[5] = HTB85 osteosarcoma cell growth inhibition, synergistic combos for chromothripsis tumors, BGB or cisplatin IC20 combos (AID 1671453); conditions: HTB85 osteosarcoma cells, drug combinations, stronger effect = higher value;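 further: cells exposed for 96 hours before readout; 0% = vehicle DMSO and 100% = high DMSO killing control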
[6] = CRL2098 osteosarcoma cell growth inhibition, synergistic combos for chromothripsis tumors, BGB or cisplatin IC20 combos (AID 1671454); conditions: CRL2098 osteosarcoma cells, drug combinations, stronger effect = higher value;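 further: cells exposed for 96 h before readout; 0% = vehicle DMSO and 100% = killing by high DMSO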
[7] = MDA-MB-436 breast carcinoma cell growth inhibition, synergistic combos for chromothripsis tumors, BGB or cisplatin combos (AID 1671458; call rule not given here;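 further: cells exposed for 96 hours; 0% = vehicle DMSO and 100% = killing by high DMSO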); conditions: MDA-MB-436 breast carcinoma growth inhibition, drug combinations, stronger effect = higher value
[8] = growth inhibition of BT084 medulloblastoma cells, cell-based, ICGC_MB145, cisplatin and BGB IC40 combos (AID 1671461); conditions: drug combinations, stronger effect = higher value;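 further: cells exposed to drugs for 96 hours; 0% = vehicle DMSO and 100% = high DMSO full killing control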
[9] = growth inhibition of RCMB18 medulloblastoma cells, cell-based, cisplatin and BGB IC40 combos (AID 1671462); conditions: stronger effect = higher value;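 further: cells exposed to compound for four days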
[10] = growth inhibition of CRL1545 osteosarcoma cells, cell-based, cisplatin and BGB IC20 combos (AID 1671464); conditions: stronger effect = higher value;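 further: cells exposed to compound for 96 hours before readout; 0% = vehicle DMSO and 100% = high DMSO killing control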
[11] = test system: Hepatitis C virus NS3 helicase; test: HCV NS3 helicase inhibitors, primary screen, biochemical, fluorescence polarization, LOPAC1280 library (AID 687035; in the data active means inhibition above about 37%); conditions: Purified HCV NS3 helicase, Cy5-dT15 ssDNA binding fluorescence polarization; stronger effect = higher value; concentration not given here
[12] = Cy5 fluorescence quenching or enhancement artefacts, artefact control for HCV NS3 helicase inhibitor project, biochemical, LOPAC1280 (AID 687037; call rule not given here); conditions: Cy5-DNA-NS3h complex fluorescence interference counterscreen
[13] = measured here: combination with BGB IC40, at 0.05 µM
[14] = measured here: with BGB IC20 combination, at 0.5 µM
[15] = measured here: with cisplatin IC20 combination, at 0.5 µM
[16] = measured here: combination with cisplatin, at 0.5 µM

SMILES: CCc1c2c(nc3ccc(O)cc13)-c1cc3c(c(=O)n1C2)COC(=O)[C@]3(O)CC
- inhibition ([1]; at 0.5 µM, stronger effect = higher value): -26% (inactive)
- inhibition ([1]; measured here: combination with BGB IC20, at 0.005 µM): -6.89%
- inhibition ([1]; measured here: combination with BGB IC40, at 0.005 µM): -27.9%
- inhibition [1, 13]: -20.9%
- inhibition ([1]; measured here: combination with cisplatin, at 0.5 µM, stronger effect = higher value): -58.2%
- inhibition ([1]; measured here: combination with cisplatin, at 5 µM, stronger effect = higher value): 87.9%
- inhibition ([2]; BGB combo, at 5 µM): 98.3%
- inhibition ([2]; at 0.5 µM): 84.1% (active)
- inhibition ([2]; cisplatin combo, at 5 µM): 98.4%
- inhibition [2, 14]: 83%
- inhibition [2, 15]: 82.2%
- inhibition ([2]; single agent, at 5 µM): 96.3%
- inhibition ([3]; BGB IC20 combo, at 0.005 µM): 45.8%
- inhibition ([3]; BGB IC40 combo, at 0.005 µM): 68.8%
- inhibition ([3]; BGB IC40 combo, at 0.05 µM): 95.3%
- inhibition ([3]; at 0.5 µM): -17.9% (inactive)
- inhibition ([3]; cisplatin combo, at 0.05 µM): 95.2%
- inhibition ([3]; cisplatin combo, at 0.5 µM): -11.4%
- inhibition ([3]; cisplatin combo, at 5 µM): -28.7%
- inhibition ([3]; measured here: 5 uM single agent, at 5 µM): -16.8%
- inhibition ([4]; at 0.5 µM): 74.1% (inactive)
- inhibition [4, 13]: -7.58%
- inhibition [4, 16]: 77.6%
- inhibition ([4]; measured here: combination with cisplatin, at 5 µM): 86.6%
- inhibition ([5]; at 0.5 µM): 98.3% (active)
- inhibition ([5]; measured here: with BGB IC20, at 0.5 µM): 96.1%
- inhibition ([5]; measured here: with BGB IC20, at 5 µM): 98.1%
- inhibition ([5]; measured here: with cisplatin IC20, at 0.5 µM): 99.1%
- inhibition ([5]; measured here: with cisplatin IC20, at 5 µM): 99.5%
- inhibition ([5]; single agent, at 5 µM): 99.6%
- inhibition ([6]; at 0.5 µM): 57.3% (inactive)
- inhibition ([6]; measured here: combination with BGB at IC20, at 0.5 µM): 88.7%
- inhibition ([6]; measured here: combination with cisplatin at IC20, at 0.5 µM): 37.4%
- inhibition ([7]; at 0.5 µM): 72.1% (inactive)
- inhibition ([7]; measured here: BGB combination, at 0.5 µM): 67%
- inhibition ([7]; measured here: BGB combination, at 5 µM): 73.3%
- inhibition ([7]; measured here: cisplatin combination, at 0.5 µM): 71.2%
- inhibition ([7]; measured here: cisplatin combination, at 5 µM): 84.4%
- inhibition ([8]; at 0.5 µM): 5.49% (inactive)
- inhibition ([8]; cisplatin combination, at 0.5 µM): 45.3%
- inhibition ([8]; cisplatin combination, at 5 µM): 33.9%
- inhibition ([8]; measured here: BGB IC40 combination 0.05 uM, at 0.05 µM): -2.99%
- inhibition ([8]; single agent, at 5 µM): 52.7%
- inhibition ([9]; at 0.5 µM): 30.1% (inactive)
- inhibition ([9]; cisplatin combo, at 5 µM): 67.1%
- inhibition ([9]; measured here: BGB IC40 combination, at 0.05 µM): -24.6%
- inhibition [9, 16]: 61.9%
- inhibition ([9]; single agent, at 5 µM): 62.2%
- inhibition ([10]; at 0.5 µM): 93.7% (active)
- inhibition [10, 14]: 98.1%
- inhibition [10, 15]: 91.2%
- inhibition ([10]; single agent, at 0.05 µM): 16.8%
- inhibition ([10]; single agent, at 5 µM): 99.8%

SMILES: O=C(O)C1CCCN(CCC=C(c2ccccc2)c2ccccc2)C1 (stereo not given)
- inhibition [11]: -1% (inactive)
- fluorescence ratio (interference) [12]: 0.9 (inactive)
